In PubChem BioAssay (NCATS) one finds Potency data, which are given here for 24 compounds.

Assay [1] has as its target Retinaldehyde dehydrogenase 3 (Homo sapiens) (UniProt P47895). Kind of assay: qHTS for Inhibitors of the Aldehyde Dehydrogenase Family (ALDH1A3) Confirmatory screens (AID 2061311). Also: nearly all actives have a fitted effect of over 60% in size. Also: potency is read from the fitted curve at half-maximal effect. In general terms: In qHTS, concentration-response curves come from the screen itself.
Assay [2] addresses Retinal dehydrogenase 2 (Homo sapiens) (UniProt O94788). Nature of the assay: qHTS for Inhibitors of the Aldehyde Dehydrogenase Family (ALDH1A2) Confirmation screens (AID 2061314). Also: nearly all actives have a fitted effect of over 65% in size. Also: potency is read from the fitted curve at half-maximal effect.
Assay [3] deals with Retinaldehyde dehydrogenase 3 (Homo sapiens) (UniProt P47895). Nature of the assay: qHTS for Inhibitors of the Aldehyde Dehydrogenase Family (ALDH1A3) Primary screen (AID 2061315).
For assay [4], the target named is Aldehyde dehydrogenase 1A1 (Homo sapiens) (UniProt P00352). Nature of the assay: qHTS for Inhibitors of the Aldehyde Dehydrogenase Family (ALDH1A1) Confirmatory screens (AID 2061316). Also: nearly all actives have a fitted effect of over 65% in size. Also: potency is read from the fitted curve at half-maximal effect.

Structures are written as SMILES. Records with an inconclusive call do not appear. Active and inactive are the calls of the source. Calls follow the shape of the dose curve; as a rule, active = well fitted inhibition curve with a large enough effect; inconclusive = small, poorly fitted or top-dose-only effect; inactive = no such curve, though single readings can be large or run the other way.

Turning to `CN(Cc1ccco1)Cc1ccc(O)c2ncccc12`, the Potency in assay [1] is 11.3 µM (active); in assay [2] it was 2.52 µM (active). Moreover, the Potency result in assay [3] was “inactive”.

As to `NC(=O)C1CCN(c2nc(-c3ccc(-c4ccccc4)cc3)cs2)CC1`, the Potency in assay [1] was 28.3 µM (active). The Potency result in assay [2], in assay [3] and in assay [4] was “inactive” throughout.

For `NC(=O)c1cccc(-c2cnc3c(O)ccc(C(=O)O)c3c2)c1`, the Potency in assay [1] is 11.3 µM (active); in assay [2], 4.49 µM (active); in assay [4] it was 8.96 µM (active). In addition, in assay [3], the Potency entry is “inactive”.

As for `CC(C)(C)C(=O)N1CCN(c2cccc(Nc3nn4c(=O)c5ccccc5nc4s3)c2)CC1`, the Potency is 28.3 µM (active) in assay [1], 25.2 µM (active) in assay [2] and 7.98 µM (active) in assay [4]. In assay [3], the Potency result is “inactive”.

For `COc1ccc2ccccc2c1CN(C)CC(=O)Nc1ccc(N2CCOCC2)cc1`, the values for the Potency in assay [1], in assay [2] and in assay [4] were 11.3 µM (active), 11.3 µM (active) and 7.98 µM (active), respectively.

`O=C(Cc1ccccc1)Nc1sc2c(c1C(=O)Nc1ccc(Cl)cc1)CCCC2`: the Potency entry in assay [1] and in assay [3] was “inactive” throughout. Also, the Potency is 4 µM (active) in assay [2] and 11.3 µM (active) in assay [4].

In the case of `CC(=O)N1CCN(c2ccc(NS(=O)(=O)c3ccc4c(c3)CC(=O)N4)cc2)CC1`, the Potency result in assay [1], in assay [2] and in assay [3] was “inactive” in each case.

As to `CC(=O)Nc1sc2c(c1-c1ccccc1)CCN(C(=O)OC(C)(C)C)C2`, the Potency result in assay [1] and in assay [3] was “inactive” throughout. In addition, the Potency in assay [4] was 7.98 µM (active).

On to `Cc1sc(NC(=O)Cc2ccc3c(c2)OCO3)nc1-c1ccc2c(c1)CCN2C`, for which the Potency in assay [1] was 11.3 µM (active); in assay [2] it was 12.7 µM (active); in assay [4], 3.57 µM (active).

Turning to `CC(=O)Nc1sc2c(c1-c1nccs1)CCNC2`, the Potency result in assay [1], in assay [2] and in assay [3] was “inactive” in each case.

As for `O=C(Nc1sc2c(c1-c1nc3ccccc3s1)CCNC2)C(F)(F)F`, the Potency result in assay [1] and in assay [3] was “inactive” each time. The Potency in assay [2] is 28.3 µM (active).

Turning to `Nc1ccc(CNc2ccc([S+](=O)([O-])Nc3nccs3)cc2)c(O)c1`, the Potency was 5.04 µM (active) in assay [1], 17.9 µM (active) in assay [2] and 3.18 µM (active) in assay [4].

For the compound `O=C1Cc2cc(S(=O)(=O)N3CCN(c4ccc(Br)cc4)CC3)ccc2N1`, the Potency entry in assay [1] and in assay [3] was “inactive” throughout. For the same compound, the Potency in assay [2] is 20.6 µM (active).

For `CCC(=O)NC(c1cccs1)c1cc([N+](=O)[O-])c2cccnc2c1OC` (configuration not stated), the results for the Potency in assay [1], in assay [2] and in assay [4] were 3.57 µM (active), 2.01 µM (active) and 11.3 µM (active), respectively.

For the compound `COc1cc(/C=C(\C#N)C(=O)Nc2ccc(C(=O)O)cc2)ccc1OC(=O)c1cccc(F)c1`, in assay [1], the Potency was 15.8 µM (active). In addition, the Potency entry in assay [2] and in assay [4] was “inactive” in each case.

As to `Cc1ccn2c(Nc3ccc4c(c3)OCO4)c(-c3ccccn3)nc2c1`, in assay [1], the Potency is 17.9 µM (active). Also, in assay [3], the Potency entry was “inactive”.

Regarding `Cc1ccc(S(=O)(=O)Nc2cc(S(=O)(=O)c3ccc(C)cc3)c(O)c3cccnc23)cc1`, the figures for the Potency in assay [1], in assay [2] and in assay [4] were 1.13 µM (active), 2.01 µM (active) and 1.42 µM (active), respectively.

For `Cc1csc(CNc2ncnc3cc(-c4ccc5c(c4)OCO5)ccc23)n1`, the Potency in assay [1] was 7.94 µM (active); in assay [4] it was 11.3 µM (active). For the same compound, the Potency result in assay [3] was “inactive”.

On to `N#Cc1cccc(OC2=NS(=O)(=O)c3ccccc32)c1`, for which the figures for the Potency in assay [1] and in assay [4] were 12.7 µM (active) and 5.04 µM (active), respectively. Moreover, in assay [3], the Potency entry was “inactive”.

Consider `COc1ccc(-c2ccc(C)cc2)cc1CC(=O)N(C)C(C)c1ccco1` (configuration not stated), for which the results for the Potency in assay [1], in assay [2] and in assay [4] were 2.01 µM (active), 6.31 µM (active) and 11.3 µM (active), respectively.

Regarding `COC(=O)CCSC/C=C(\C)CCn1cc(CCc2ccc(-c3ccccc3)cc2)nn1`, the figures for the Potency in assay [1] and in assay [4] were 8.96 µM (active) and 4.49 µM (active), respectively. Moreover, the Potency entry in assay [3] was “inactive”.

`S=C(NCCCc1cnc[nH]1)NCCCN(Cc1ccccc1)c1ccc(Br)cn1`: the Potency result in assay [1] and in assay [3] was “inactive” in each case.

As for `Cc1ccc(-c2ccnc(N3CCC(C(N)=O)CC3)n2)cc1`, the Potency in assay [1] is 5.04 µM (active). Further, in assay [3], the Potency result is “inactive”.

For `Nc1nc2c(s1)C(c1ccccc1Cl)CC(=O)N2` (configuration not stated), in assay [1], the Potency is 5.65 µM (active). Moreover, the Potency entry in assay [3] is “inactive”.
